Assay outcomes (PubChem)
HT1080 IDH1KD tx – toxicity to HT-1080 IDH1 knockdown cells (counter line); AID 686971; hit rate 2% among 360,000; HT-1080 IDH1 knockdown viability, ATP luminescence, 48 h; Potency, µM (series often up to 46.1 µM), usual class: cytotoxic
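Assay cells: HT-1080 with IDH1 knockdown, 750 per well, RPMI/5% FBS. Exposure: 48 h at 37 °C following 2 h pre-incubation. Read: CellTiter-Glo luminescence; fitted concentration-response, curve class assigned.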
TDP1 cell noCPT – qHTS for Inhibitors of human tyrosyl-DNA phosphodiesterase 1 (TDP1): qHTS in cells in absence of CPT | DT40 Tdp1-/- hTDP1 cells, no CPT, ATP luminescence, 48 h | Potency, µM (series often up to 46.2 µM), actives largely listed as inhibitors | hit rate 15% among 420,000; also: nearly all actives have a fitted effect of over 55% in size
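Growth kinetics read by CellTiter-Glo luminescence after ≥48 hr at 37 °C. Cells: DT40 Tdp1-/- stably carrying human TDP1, 400 per well, compound exposure in the absence of CPT (DMSO vehicle).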
HT1080-NT tox – kills 2HG-producing HT-1080-NT fibrosarcoma cells; HT-1080-NT fibrosarcoma viability, CellTiter-Glo ATP luminescence, 48 h; hit rate 1.6% among 360,000; Potency, µM (series often up to 46.1 µM), usual class: cytotoxic;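 also: NT is the 2HG producing partner of a matched IDH1 knockdown line; nearly all actives have a fitted effect of over 55% in size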
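Toxicity toward the 2HG-producing NT line was scored as %Activity, normalised to DMSO and no-cell wells, from CellTiter-Glo luminescence after 48 hours' treatment.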
IL1B secr inh – inhibitors of inflammasome signaling (IL-1 beta secretion); THP-1 LPS/ATP IL-1B secretion, AlphaLISA, 16 h; hits give low values; activity change, % at 57.5 µM; hit rate 4.7% among 360,000; AID 743279; in the data active = activity change below about -50%; inconclusive = mostly about -30% to -49%
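Secreted IL-1B measured by AlphaLISA bead assay after 16 h compound exposure of THP-1 cells; compounds (final up to 57.5 uM) added 1 h before LPS (250 ng/mL) and ATP (1.25 mM) stimulation; lower signal means less secretion.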
DT40 TDP1 CPT – growth inhibition of DT40 Tdp1-/-;hTDP1 cells with camptothecin (screen for TDP1 inhibitors) | chicken DT40 Tdp1-/-;hTDP1 cells + 20 nM CPT, ATP luminescence, 48 h | Potency, µM (highest dose often 46.2 µM), hits mostly inhibitors | hit rate 12% among 420,000 | AID 686979; also: nearly all actives have a fitted effect of over 55% in size
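Chicken DT40 Tdp1-/- cells complemented with human TDP1, 400 cells/well, exposed to compounds plus 20 nM camptothecin for at least 48 h at 37 C; viability read as ATP content by CellTiter-Glo luminescence.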
Numbers stand for hits; n = inactive; u = inconclusive; x = no result given; [ ] = dose if it differs, or a comment. The list is not random: actives were taken first. Their share in the collection is about 19%. Unless noted, calls follow the shape of the dose curve; as a rule, active = well fitted curve in the direction sought with a large enough effect; inconclusive = small, poorly fitted or top-dose-only effect, or another doubt; inactive = no such curve, though single readings can be large; an effect the other way counts as inactive or inconclusive.

SMILES | HT1080 IDH1KD tx | TDP1 cell noCPT | HT1080-NT tox | IL1B secr inh | DT40 TDP1 CPT
CCOc1ccc(N(CC(=O)Nc2cccc(OC)c2)S(=O)(=O)c2c(C)noc2C)cc1 | n | 18µM | n | n | 13µM
O=C(C[C@@H]1C/C=C\C[C@@H](Cc2ccc(F)cc2)C(=O)OCCNC1=O)NCCO | n | n | n | n | n
O=C(COc1ccc(Cl)cc1Br)NCC(c1ccco1)N1CCCC1 (centres undefined) | n | 18µM | n | n | u
CS(=O)(=O)N(Cc1ccccc1)c1ccccc1C(=O)Nc1ccccc1C(=O)NCc1ccco1 | n | n | n[9.24 µM] | n | n
COc1ccc(CCN(C)CC(O)c2ccccc2)cc1OC (centres undefined) | n | n | n | n | n
CC(=O)c1ccc(N(C(=O)c2csnn2)C(C(=O)NC(C)(C)C)c2cccs2)cc1 (centres undefined) | n | u | n | n | n
COC(=O)c1ccccc1NC(=O)Cn1nc(C(F)(F)F)c2c1CCCC2 | x | 7.3µM | x | x | 23µM
Cc1nc(-c2cccc(S(=O)(=O)N3CCC(C(=O)NCc4ccccc4Cl)CC3)c2)no1 | x | n | x | x | 18µM
Cc1nnc2n1N=CC=C(c1ccccc1)S2 | n | 5.2µM | n | -91 | 8.2µM
CCCCOC(=O)C1CN(c2ccccc2)N=C1C(C)=O (centres undefined) | n | u | n | n | n
Cc1ccc(C(=O)CSc2nnc(CNc3ccc(F)cc3)o2)cc1 | n | n | n | n | n
CC(=O)N1c2c(cc(Br)cc2S(=O)(=O)NCc2ccc3c(c2)OCO3)CC1C (centres undefined) | n | n | n | n | n
S=C(Nc1ccc2c(c1)OCO2)N1CCN(Cc2ccco2)CC1 | n | n | n | u | u
C#CCn1c(S(=O)(=O)Cc2ccc(F)cc2)nc(-c2ccccc2)c1-c1ccccc1 | 1.4µM | 10µM | u | u | 15µM
CCCOc1cccc(-c2cc(C(=O)NN)c3ccccc3n2)c1 | u | 10µM | n | n | 9.2µM
CCN(CC)CCCNC(=O)CN1N=C(c2ccccc2)CCC1=O | x | n | x | x | n
CC1CCc2c(sc(NC(=O)c3ccccc3)c2C(=O)Nc2ccccc2)C1 (centres undefined) | x | 21µM | x | x | 9.2µM
CCCCN1C(=O)C(CC(=O)NCCCCc2ccccc2)CC(C(=O)N(C(C)C)C(C)C)=C1C (centres undefined) | n | u | n | n | u
COc1ccc(-c2[nH]ncc2CN2CCC(N3CCSCC3)CC2)cc1F | n | n | n | n | n
Cn1cccc1/C=C1\SC(=O)N(c2ccc(O)cc2)C1=O | n | u | n | n | n
COc1cccc(C(=O)N/N=C(\C)CC(=O)Nc2ccc(N(C)C)cc2)c1 | n | n | u | -88.7 | n
C=CCn1c(=S)[nH]c2sccc2c1=O | n | u | n | n | n
CCN(CC(=O)Nc1c(F)cccc1F)C(=O)c1cc([N+](=O)[O-])ccc1N1CCOCC1 | n | n | n | n | n
COc1cccc(C2CC(=O)N(c3ccc(F)cc3)C3=C2C(=O)OC3)c1OC (centres undefined) | x | n | x | x | n
COc1ccccc1CNS(=O)(=O)c1ccc2[nH]c3c(c2c1)CCCCC3 | x | 7.3µM | x | x | 10µM
COc1ccccc1C(=O)NC(=O)COC(=O)c1cnccn1 | n | n | n | n | n
CC1(C)C2CCC(CN=C(N)CSS(=O)(=O)O)C1C2 (centres undefined) | n | u | n | -58 | u
Cc1ccccc1N=C/C=C1\N(C)c2ccccc2C1(C)C | n | 8.2µM | n | n | 18µM
Cc1[nH][nH]c(=O)c1C(c1ccc(-c2ccc(F)cc2)o1)c1c(C)[nH][nH]c1=O | n | u | u | u | u
COc1ccc(OCC(=O)N2CCN(c3cccc(Cl)c3)CC2)cc1 | n | u | n | n | u
